From PubChem BioAssay (NCI)
The panel holds about 79,000 compounds, 15% with a hit somewhere; the sample as a whole holds those more often. Active and inactive are the calls of the source. Cut-off read from the data, not from the text of the source: active = growth inhibition above about 70%; inactive = the rest.

Experiments:
[1] = NCI Yeast Anticancer Drug Screen. Data for the rad52 strain (AID 147);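 note: 0% = growth of vehicle-treated control cultures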; conditions: S. cerevisiae rad52 mutant growth inhibition, hits give high values
Summary of the method: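 Compounds are applied to a genetically defined yeast strain lacking normal DNA damage repair, and inhibition of growth is expressed relative to cultures given vehicle only.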

[2] = NCI Yeast Anticancer Drug Screen. Data for the wt1 strain (AID 149);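 note: 0% = growth of vehicle-treated wt1 cultures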; conditions: S. cerevisiae wt1 strain (SPY 50644) growth inhibition, hits give high values
Summary of the method: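 Readout: yeast growth inhibition, normalised to vehicle controls, in the wt1 strain exposed to test compounds.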

[3] = NCI Yeast Anticancer Drug Screen. Data for the rad50EPP+ strain (AID 151);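 note: 0% = growth of vehicle-treated control cultures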; conditions: S. cerevisiae rad50 mutant strain, hits give high values
Summary of the method: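 Compounds were applied to the rad50EPP+ yeast strain, which bears a defined DNA repair alteration, and growth inhibition was determined relative to vehicle-treated cultures.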

[4] = NCI Yeast Anticancer Drug Screen. Data for the mgt1 strain (AID 153); conditions: S. cerevisiae mgt1 mutant growth inhibition, hits give high values
Summary of the method: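 Strain: mgt1 yeast, one of a set carrying defined DNA damage repair or cell cycle control alterations. Compound-treated growth compared with vehicle.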

[5] = NCI Yeast Anticancer Drug Screen. Data for the rad50 strain (AID 155);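 note: 0% = growth of vehicle-only cultures of the same strain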; conditions: S. cerevisiae rad50 strain growth inhibition, hits give high values
Summary of the method: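 Compounds were tested on a yeast strain with an engineered DNA damage repair alteration; the reported value is growth inhibition normalised to vehicle treatment.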

[6] = NCI Yeast Anticancer Drug Screen. Data for the mec2-1 strain (AID 157); conditions: S. cerevisiae mec2-1 strain, hits give high values
Summary of the method: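 Strain: mec2-1 (DNA repair/cell cycle alteration). Compound exposure, then growth measured; inhibition expressed relative to vehicle.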

[7] = NCI Yeast Anticancer Drug Screen. Data for the rad14 strain (AID 159);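 note: 0% = growth of vehicle-treated control cultures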; conditions: S. cerevisiae rad14 strain growth inhibition, hits give high values
Summary of the method: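 Compound-treated yeast with a defined DNA-repair lesion; growth inhibition normalised to vehicle-treated cultures.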

[8] = NCI Yeast Anticancer Drug Screen. Data for the sgs1 mgt1 strain (AID 161);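 note: 0% = growth of cultures given vehicle only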; conditions: S. cerevisiae sgs1 mgt1 strain, hits give high values
Summary of the method: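 Read-out: growth inhibition vs vehicle controls. Cells: mutant yeast strain deficient in DNA damage repair.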

[9] = NCI Yeast Anticancer Drug Screen. Data for the CLN2oe strain (AID 163);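 note: 0% = growth of vehicle-only control cultures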; conditions: S. cerevisiae CLN2oe strain, hits give high values
Summary of the method: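 Growth of a genetically modified yeast strain is measured after compound exposure and compared with cultures given vehicle alone.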

[10] = NCI Yeast Anticancer Drug Screen. Data for the cln2 rad14 strain (AID 165);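 note: 0% = growth equal to vehicle treated cultures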; conditions: S. cerevisiae cln2 rad14 strain, hits give high values
Summary of the method: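 Compounds are applied to the cln2 rad14 yeast strain, and growth is then compared with that of vehicle-treated cultures to give inhibition.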

[11] = NCI Yeast Anticancer Drug Screen. Data for the bub3 strain (AID 167); conditions: S. cerevisiae bub3 mutant strain, hits give high values
Summary of the method: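 Growth of a checkpoint-deficient yeast mutant is measured after compound exposure. Values represent inhibition relative to vehicle.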

[12] = NCI Yeast Anticancer Drug Screen. Data for the wt2 strain (AID 169);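 note: 0% = growth of vehicle-treated yeast cultures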; conditions: S. cerevisiae wt2 strain growth inhibition, hits give high values
Summary of the method: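 This strain belongs to a panel of yeast strains with defined genetic alterations in DNA damage repair or cell cycle control. Compounds are applied, and growth inhibition is measured against vehicle-treated cultures.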

[13] = NCI Yeast Anticancer Drug Screen. Data for the mlh1 strain (AID 171);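 note: 0% = growth of vehicle-treated control cultures of the same strain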; conditions: S. cerevisiae mlh1 strain growth inhibition, hits give high values
Summary of the method: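 Growth of the mutant yeast strain after compound exposure, expressed as inhibition relative to vehicle-only controls.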

[14] = NCI Yeast Anticancer Drug Screen. Data for the sgs1 strain (AID 173);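 note: 0% = growth of vehicle-only control cultures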; conditions: S. cerevisiae sgs1 mutant, hits give high values
Summary of the method: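 Growth of a yeast strain bearing a defined genetic alteration is measured after compound treatment. Inhibition is expressed relative to vehicle-only controls.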

[15] = NCI Yeast Anticancer Drug Screen. Data for the mlh1 rad18 strain (AID 175); conditions: S. cerevisiae mlh1 rad18 strain growth inhibition, hits give high values
Summary of the method: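 Read-out is yeast growth inhibition, calculated against vehicle-only controls. The compound was applied to a strain engineered with DNA damage repair alterations.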

[16] = NCI Yeast Anticancer Drug Screen. Data for the rad18 strain (AID 177); conditions: S. cerevisiae rad18 mutant growth inhibition, hits give high values
Summary of the method: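 Growth of the mutant yeast strain after compound exposure, normalised to vehicle-only cultures.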

[17] = at 5.0 µM (retest, dose inferred, filed as 0.5)
[18] = at 50.0 µM (retest, dose inferred, filed as 5.0)

Measured: growth inhibition

CNCC(C)CNC
inactive: [1]; at 1.2 µM -40% | [1]; at 3.7 µM -51% | [1]; at 11.0 µM -46% | [1]; at 33.0 µM -50% | [1]; at 100.0 µM -52% | [2]; at 1.2 µM -25% | [2]; at 3.7 µM -14% | [2]; at 11.0 µM -5% | [2]; at 33.0 µM -8% | [2]; at 100.0 µM -21% | [3]; at 1.2 µM -14% | [3]; at 3.7 µM -29% | [3]; at 11.0 µM -23% | [3]; at 33.0 µM -2% | [3]; at 100.0 µM -19% | [4]; at 1.2 µM 9% | [4]; at 3.7 µM 17% | [4]; at 11.0 µM 25% | [4]; at 33.0 µM 4% | [4]; at 100.0 µM 5% | [5]; at 1.2 µM 4% | [5]; at 3.7 µM -14% | [5]; [17] -6% | [5]; at 11.0 µM -28% | [5]; at 33.0 µM -27% | [5]; [18] 22% | [5]; at 100.0 µM -23% | [6]; at 1.2 µM -12% | [6]; at 3.7 µM -15% | [6]; [17] 10% | [6]; at 11.0 µM -19% | [6]; at 33.0 µM -27% | [6]; [18] 39% | [6]; at 50.0 µM 42.5% | [6]; at 100.0 µM -26% | [7]; at 1.2 µM -18% | [7]; at 3.7 µM -15% | [7]; at 11.0 µM -13% | [7]; at 33.0 µM -12% | [7]; at 100.0 µM -18% | [8]; [17] 2% | [8]; [18] 25% | [8]; at 50.0 µM 23.3% | [9]; at 1.2 µM 15% | [9]; at 3.7 µM 6% | [9]; at 11.0 µM -1% | [9]; at 33.0 µM -7% | [9]; at 100.0 µM -12% | [10]; [17] 20% | [10]; [18] 63% | [10]; at 50.0 µM 66.2% | [11]; at 1.2 µM -11% | [11]; at 3.7 µM 1% | [11]; [17] -9% | [11]; at 11.0 µM -8% | [11]; at 33.0 µM -33% | [11]; [18] 69% | [11]; at 50.0 µM -2.65% | [11]; at 100.0 µM -50% | [12]; at 1.2 µM -30% | [12]; at 3.7 µM -30% | [12]; at 11.0 µM -28% | [12]; at 33.0 µM -37% | [12]; at 100.0 µM -41% | [13]; at 1.2 µM 12% | [13]; at 3.7 µM 8% | [13]; at 11.0 µM 5% | [13]; at 33.0 µM 6% | [13]; at 100.0 µM -30% | [14]; at 1.2 µM -28% | [14]; at 3.7 µM -6% | [14]; at 11.0 µM -22% | [14]; at 33.0 µM -23% | [14]; at 100.0 µM -22% | [15]; [17] -6% | [16]; at 1.2 µM -16% | [16]; at 3.7 µM -25% | [16]; at 11.0 µM -21% | [16]; at 33.0 µM -21% | [16]; at 100.0 µM -31%
active: [5]; at 50.0 µM 73.8% | [15]; [18] 84% | [15]; at 50.0 µM 71.8%

O=[N+]([O-])c1cc(Cl)ccc1S(=O)(=O)c1ccc(Cl)cc1[N+](=O)[O-]
inactive: [1]; at 1.2 µM -25% | [1]; at 3.7 µM -8% | [1]; at 11.0 µM 40% | [2]; at 1.2 µM -13% | [2]; at 3.7 µM -19% | [2]; at 11.0 µM 0% | [3]; at 1.2 µM -6% | [3]; at 3.7 µM 20% | [3]; at 11.0 µM 55% | [3]; at 100.0 µM 64% | [4]; at 1.2 µM -29% | [4]; at 3.7 µM -27% | [4]; at 11.0 µM 0% | [5]; at 1.2 µM -31% | [5]; at 3.7 µM -21% | [5]; [17] 14% | [5]; at 11.0 µM 41% | [6]; at 1.2 µM -12% | [6]; at 3.7 µM 10% | [6]; [17] 4% | [6]; at 11.0 µM 20% | [7]; at 1.2 µM -15% | [7]; at 3.7 µM -11% | [7]; at 11.0 µM 25% | [8]; [17] 16% | [9]; at 1.2 µM -2% | [9]; at 3.7 µM -4% | [9]; at 11.0 µM 9% | [10]; [17] 13% | [11]; at 1.2 µM -21% | [11]; at 3.7 µM 7% | [12]; at 1.2 µM 0% | [12]; at 3.7 µM 4% | [12]; at 11.0 µM 21% | [13]; at 1.2 µM -3% | [13]; at 3.7 µM 3% | [13]; at 11.0 µM 44% | [14]; at 1.2 µM -3% | [14]; at 3.7 µM 13% | [14]; at 11.0 µM 35% | [15]; [17] 25% | [16]; at 1.2 µM 8% | [16]; at 3.7 µM 9% | [16]; at 11.0 µM 63%
active: [1]; at 33.0 µM 86% | [1]; at 100.0 µM 78% | [2]; at 33.0 µM 85% | [2]; at 100.0 µM 78% | [3]; at 33.0 µM 72% | [4]; at 33.0 µM 84% | [4]; at 100.0 µM 78% | [5]; at 33.0 µM 90% | [5]; [18] 92% | [5]; at 50.0 µM 76.8% | [5]; at 100.0 µM 81% | [6]; at 33.0 µM 89% | [6]; [18] 93% | [6]; at 50.0 µM 83% | [6]; at 100.0 µM 84% | [7]; at 33.0 µM 88% | [7]; at 100.0 µM 81% | [8]; [18] 91% | [8]; at 50.0 µM 84.3% | [9]; at 33.0 µM 82% | [9]; at 100.0 µM 79% | [10]; [18] 91% | [10]; at 50.0 µM 79.9% | [11]; [17] 73% | [11]; at 11.0 µM 80% | [11]; at 33.0 µM 93% | [11]; [18] 94% | [11]; at 50.0 µM 83.7% | [11]; at 100.0 µM 90% | [12]; at 33.0 µM 88% | [12]; at 100.0 µM 84% | [13]; at 33.0 µM 85% | [13]; at 100.0 µM 80% | [14]; at 33.0 µM 91% | [14]; at 100.0 µM 84% | [15]; [18] 91% | [15]; at 50.0 µM 80.8% | [16]; at 33.0 µM 91% | [16]; at 100.0 µM 87%
